Compound activity: PubChem, The Scripps Research Institute Molecular Screening Center
GPR151 ag: activators of human GPR151, primary screen, cell-based, PathHunter beta-arrestin, luminescence | AID 1508602, 2020 | actives 1% (n = 650,000) | activation, % at 11.2 µM | PathHunter beta-arrestin GPR151 cells; in the data active = activation above about 4.9%;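 note: 0% = median of compound wells and 100% = cells with positive control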
FBW7 act: FBW7 E3 ligase activators, primary screen, biochemical, AlphaScreen, human | F-box/WD repeat-containing protein 7 (Homo sapiens), Q969H0 | AlphaScreen FBW7–phospho-cyclin E peptide binding, activator screen | normalized activity (activation), % at 26.1 µM | actives 0.13% (n = 650,000) | AID 1259310, 2017; in the data active = normalized activity above about 1.9%;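 note: purified mutant Fbw7 with reduced substrate affinity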
Target sequence (Q969H0 whole entry, looked up): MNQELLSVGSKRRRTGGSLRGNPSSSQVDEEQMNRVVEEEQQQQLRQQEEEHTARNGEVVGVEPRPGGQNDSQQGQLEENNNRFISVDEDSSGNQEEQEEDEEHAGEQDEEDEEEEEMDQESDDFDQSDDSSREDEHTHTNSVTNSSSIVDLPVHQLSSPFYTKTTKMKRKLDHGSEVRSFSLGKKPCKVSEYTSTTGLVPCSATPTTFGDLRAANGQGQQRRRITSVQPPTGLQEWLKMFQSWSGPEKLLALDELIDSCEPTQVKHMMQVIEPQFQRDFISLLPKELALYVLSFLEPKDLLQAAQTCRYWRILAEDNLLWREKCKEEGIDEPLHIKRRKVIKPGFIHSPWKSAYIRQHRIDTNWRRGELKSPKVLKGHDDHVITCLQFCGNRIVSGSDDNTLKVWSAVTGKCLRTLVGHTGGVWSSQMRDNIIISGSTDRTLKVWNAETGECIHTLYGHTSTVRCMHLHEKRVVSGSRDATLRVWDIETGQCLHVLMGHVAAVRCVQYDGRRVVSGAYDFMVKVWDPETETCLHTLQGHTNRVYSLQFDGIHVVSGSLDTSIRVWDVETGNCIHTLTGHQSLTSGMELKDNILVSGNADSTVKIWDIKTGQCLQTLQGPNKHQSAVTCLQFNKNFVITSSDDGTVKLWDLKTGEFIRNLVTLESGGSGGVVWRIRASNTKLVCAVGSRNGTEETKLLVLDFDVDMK
MITF primary: MITF inhibitors, primary screen, biochemical, AlphaScreen, human | Microphthalmia-associated transcription factor (Homo sapiens), O75030 | AlphaScreen MITF homodimerization, bead proximity signal | inhibition, % at 2.6 µM | actives 0.91% (n = 650,000) | AID 1259374, 2018; in the data active = inhibition above about 50%;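 note: 0% = vehicle wells with protein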
TEAD-YAP inh: TEAD-YAP interaction inhibition, primary screen, TEAD-YAP interaction inhibitor project, luminescence, HEK-TIYL cells | TEAD-Gal4/YAP UAS-luciferase luminescence | inhibition, % at 9.12 µM | actives 1.4% (n = 640,000); in the data active = inhibition above about 32%;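 note: 0% = median of test compound wells and 100% = reference inhibitor wells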
GPR151 conf act: GPR151 activators, triplicate retest, confirmation, cell-based, PathHunter beta-arrestin, luminescence. shares compounds with GPR151 ag. GPR151 PathHunter beta-arrestin cells, 90 min; % of EA-reagent control over plate median. activation, % at 11.2 µM. 6,700 tested, under 10 active. AID 1508609, 2020;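 active = mean percent activation across replicates above the confirmation screen cutoff of 4.91%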
GPR119 counter: GPR119 activators in beta-arrestin cells, counter-screen for GPR151 activator project, cell-based, PathHunter beta-arrestin, luminescence, triplicate. AID 1508611, 2020. 90 min; 0 = compound-well median, 100 = enzyme-acceptor control. shares compounds with GPR151 ag. activation, % at 11.2 µM. actives 0.3% (n = 6,700);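 active = mean percent activation in the counterscreen above 29.09%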;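 note: counterscreen on off-target GPR119 to flag nonselective hits from the GPR151 activator screen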
Numbers without * were called inactive; · = no result given. Most compounds without a hit are left out; they make up all but 3.5% or so of the library.

SMILES	GPR151 ag	FBW7 act	MITF primary	TEAD-YAP inh	GPR151 conf act	GPR119 counter
COc1ccc(OC)c(/C=N/NC(=O)c2ccc(NS(=O)(=O)c3cccs3)cc2)c1	-0.4	-0.1	5.9	-0.1	·	·
Cc1nnc(SCC(=O)N2CCc3ccccc3C2)[nH]c1=O	10.4*	-0.1	-13.8	-10.0	-0.1	7.6
COC(C(=O)Nc1c(F)cccc1F)c1ccccc1 (stereo not drawn)	5.9*	0.5	0.7	-0.9	-0.5	-7.7
CCOc1cc(C=C(C#N)C#N)ccc1OC(=O)c1cccs1	11.8*	-0.2	-2.6	17.7	0.4	4.0
O=c1[nH]c2ccc(NC(=S)Nc3ccc(S(=O)(=O)N4CCOCC4)cc3)cc2[nH]1	2.2	-0.1	-18.0	-9.1	·	·
COC(=O)C1=CN(C2CC2)C=C(C(=O)OC)C1c1cccc(OC)c1	5.5*	0.2	-13.8	4.2	0.8	13.1
O=C(C(Sc1ccccc1)c1ccccc1)N1CCc2ccccc21 (stereo not drawn)	1.9	0.0	3.7	-11.1	·	·
O=C(CSc1ncnc2c1oc1ccccc12)Nc1ccccc1	2.1	0.2	2.2	-2.8	·	·
O=C(NCc1ccc2c(c1)OCO2)c1ccc(Br)s1	6.2*	0.1	2.5	-2.2	-0.1	4.5
CC(=O)Nc1ccc(NC(=O)c2cc3c(=O)n4ccccc4nc3n2C)cc1	0.1	-0.2	-3.7	0.9	·	·
CCN(CC)CCOCCOc1cccc2ccccc12	0.7	0.1	0.7	1.5	·	·
COc1ccc(NC(=O)C2CCN(c3nnc(N4CCCC4=O)s3)CC2)cc1	6.3*	-0.2	-5.4	0.6	1.1	-4.2
Cc1nc2c(-c3ccccc3)c(C)nn2c(C)c1CCC(=O)NCCN1CCOCC1	7.6*	0.1	-3.6	0.9	-0.7	-7.4
O=C(Cc1cccc2c(S(=O)O)cccc12)NC(c1ccccc1)c1ccccc1	6.8*	0.0	0.4	-19.9	-0.9	-12.5
Clc1ccc(SCc2nc3ccccn3c2Cl)cc1	-0.7	-0.1	-5.1	-35.7	·	·
CC(=O)Nc1c(C(=O)c2ccc(Oc3ccccc3)cc2)oc2ccccc12	7.4*	0.1	-13.1	-0.9	1.6	6.6
Nc1ncc([N+](=O)[O-])c(Oc2ccccc2F)n1	-0.2	-0.3	5.3	-1.5	·	·
O=C(NCCCO)c1cccc([N+](=O)[O-])c1	5.1*	0.2	1.5	-0.9	0.5	6.2
Cc1cccc2sc(NC(=O)c3cc(-c4ccc(C(C)C)cc4)nc4ccccc34)nc12	0.0	-0.1	18.7	-10.4	·	·
CCO/C(C)=C/c1oc2ccc(-c3ccccc3)cc2[n+]1CCCS(=O)(=O)O	5.6*	-0.2	6.2	5.9	-0.1	-4.7
Cc1csc2nc(-c3cccc(NC(=O)c4ccccc4)c3)cn12	2.2	0.3	7.0	-25.4	·	·
CCOC(=O)COc1ccc(/C=C2\C=C(c3ccc(Br)cc3)OC2=O)cc1OC	13.2*	0.1	-13.5	6.5	1.8	13.9
O=C(NCc1ccccc1)c1cnc(-c2ccccn2)nc1C(F)(F)F	0.1	0.0	4.6	8.4	·	·
NC(=O)C1(N2CCCCC2)CCN(C(=O)NC2CCCCC2)CC1	5.4*	0.0	9.5	4.7	0.5	6.5
C=COCCNC(=O)Nc1ccc(OC)cc1	4.0	-0.1	3.9	-1.7	·	·
SMILES	GPR151 ag	FBW7 act	MITF primary	TEAD-YAP inh	GPR151 conf act	GPR119 counter
Cc1ccc(NC(=O)NC2(C(=O)NCc3ccncc3)CCCCC2)cc1	5.4*	-0.1	-10.8	-12.0	-0.7	2.0
Cc1ccc(-c2c(C)nn3c(NCCO)c4c(nc23)CCC4)cc1	-1.1	-0.1	-2.9	-1.1	·	·
CN1C(=O)S/C(=C\C=C\c2ccco2)C1=O	1.0	0.4	43.9	-19.8	·	·
O=S(=O)(c1ccc(Br)cc1Br)N1CCOCC1	5.1*	0.0	-1.6	-3.0	-0.3	-7.1
COC(=O)c1ccc(CN(c2ccccn2)S(=O)(=O)c2ccccc2)cc1	7.3*	0.2	28.1	12.6	0.5	4.2
CCOc1ccc(NC(=O)c2ccc(C(=O)Nc3ccc(OCC)cc3)cc2)cc1	3.0	-0.2	8.1	-6.0	·	·
O=C(NCc1n[nH]c(=S)n1-c1ccccc1Cl)c1ccccc1F	6.7*	-0.1	2.0	3.6	1.6	2.6
CC12CCC(C(=O)NCCN3CCOCC3)(OC1=O)C2(C)C (stereo not drawn)	5.9*	0.3	13.2	-13.1	-0.1	-5.3
O=C(OC1CCCCC1)C1CCCN1S(=O)(=O)c1cccc2nsnc12 (stereo not drawn)	-0.9	-0.1	5.7	1.3	·	·
C=C1C(C(=O)N2CCOCC2)C1C(=O)N1CCOCC1 (stereo not drawn)	5.4*	-0.1	12.5	-6.9	-0.2	7.2
CC1=NN(Cc2cnc(Cl)s2)C(=O)c2ccccc2O1	-0.2	0.1	-4.7	2.0	·	·
CCc1cccc(C)c1NC(=S)NN	6.2*	0.4	15.6	7.2	-0.7	-9.6
CCOC(=O)c1cnc(OC)[nH]c1=O	-0.3	0.0	-5.0	3.1	·	·
CCn1ccc(C(=O)Nc2ccc3c(c2)OCCO3)n1	-5.8	0.6	15.8	23.2	·	·
O=C(CN1CCN(S(=O)(=O)c2ccc(Cl)cc2)CC1)c1ccc(F)cc1	14.7*	0.0	-7.1	-5.5	-0.6	-6.1
CC(=O)Nc1cccc(-c2cnc3ccc(NC4CCOCC4)nn23)c1	4.9*	-0.1	-7.6	7.6	0.0	1.3
Cc1cc(C)n2nc(SCC(=O)Nc3c(C)nn(-c4ccccc4)c3C)nc2n1	5.4*	0.1	-3.1	-9.3	1.7	2.4
CCOc1ccc(C(=O)NC(=S)Nc2cccc(C(=O)O)c2)cc1[N+](=O)[O-]	-0.7	0.1	10.0	-1.8	·	·
COc1ccc(CNC(=O)C2CCN(c3nc4ccccc4n4cccc34)CC2)cc1	7.5*	-0.2	-12.7	-5.6	-0.6	-1.3
CCCCNC(=O)/C(=C/c1ccccc1)NC(=O)/C=C/c1ccco1	17.5*	0.0	-8.9	0.3	-0.9	-7.6
CCCCOc1ccc(/C=c2\sc3nc(-c4ccncc4)nn3c2=O)cc1	5.1*	0.1	-0.1	8.8	0.3	-2.1
